Measured values from PubChem BioAssay (Tox21).
The source holds several records for some structures; these can differ, active in one and inactive in another. Calls of active or inactive are those of the source. Where a call stands in place of a potency, no number is given. Unless noted, calls follow the shape of the dose curve; as a rule, active = well fitted curve in the direction sought with a large enough effect in the repeat runs; inconclusive = weak or mixed curves; inactive = flat fitted curve, though single readings scatter.

Tests used:
[1] = qHTS assay to test for compound auto fluorescence at 535 nm (green) in HEK293 cells (AID 720680)
[2] = qHTS assay to test for compound auto fluorescence at 460 nm (blue) in HEK293 cell free culture (AID 720681); also: potency is read from the fitted curve at half-maximal effect
Summary of the method: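 Compounds were added to cell-free DMEM with 10% FBS and fluorescence read directly. The blue channel used 405 nm excitation and 460 nm emission, with triamterene as the reference fluorophore.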

[3] = qHTS assay to test for compound auto fluorescence at 535 nm (green) in HEK293 cell free culture (AID 720682)
Summary of the method: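 Fluorescein serves as the green reference fluorophore; each compound's intrinsic emission at 535 nm (excitation 485 nm) is reported as an equivalent amount of that dye, measured in serum-containing DMEM without cells.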

[4] = qHTS assay to test for compound auto fluorescence at 590 nm (red) in HepG2 cell free culture (AID 720684)
Summary of the method: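 Auto fluorescence equivalency versus Rose Bengal sodium, red channel Ex/Em 540/590 nm; compounds in cell-free MEM/10% FBS; DMSO vehicle control.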

[5] = qHTS assay to test for compound auto fluorescence at 460 nm (blue) in HepG2 cell free culture (AID 720685); also: potency is read from the fitted curve at half-maximal effect
Summary of the method: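 Cell-free plates of MEM plus 10% FBS received 23 nL compound or DMSO vehicle; blue-channel (405/460 nm) intensity scored against triamterene as reference fluorophore.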

[6] = qHTS assay to test for compound auto fluorescence at 535 nm (green) in HepG2 cell free culture (AID 720686)
[7] = qHTS assay to test for compound auto fluorescence at 460 nm (blue) in HepG2 cells (AID 720687); also: potency is read from the fitted curve at half-maximal effect
Summary of the method: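 HepG2 cells in MEM with 10% FBS, attached overnight at 37 C, were exposed to compound or DMSO for 1 hr at 37 C, 5% CO2. Blue fluorescence was read at 405/460 nm, with triamterene as reference fluorophore.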

[8] = biological target: Glucocorticoid receptor (Homo sapiens) (UniProt P04150); test: qHTS assay to identify small molecule agonists of the glucocorticoid receptor (GR) signaling pathway (AID 720691; active = well fitted activation curve with a large enough effect in the signal ratio in the repeat runs, not every such curve was filed as active; inconclusive = weak or mixed curves, or effect the other way; inactive = no such curve, though single readings can be large or run the other way; the % refers to the signal ratio; also: potency is read from the fitted curve at half-maximal effect); settings: GR-bla HeLa, beta-lactamase reporter ratio, 18 h; activation: at 62.4 µM (top of the series)
Sequence of Glucocorticoid receptor (Homo sapiens) (P04150 whole entry, looked up): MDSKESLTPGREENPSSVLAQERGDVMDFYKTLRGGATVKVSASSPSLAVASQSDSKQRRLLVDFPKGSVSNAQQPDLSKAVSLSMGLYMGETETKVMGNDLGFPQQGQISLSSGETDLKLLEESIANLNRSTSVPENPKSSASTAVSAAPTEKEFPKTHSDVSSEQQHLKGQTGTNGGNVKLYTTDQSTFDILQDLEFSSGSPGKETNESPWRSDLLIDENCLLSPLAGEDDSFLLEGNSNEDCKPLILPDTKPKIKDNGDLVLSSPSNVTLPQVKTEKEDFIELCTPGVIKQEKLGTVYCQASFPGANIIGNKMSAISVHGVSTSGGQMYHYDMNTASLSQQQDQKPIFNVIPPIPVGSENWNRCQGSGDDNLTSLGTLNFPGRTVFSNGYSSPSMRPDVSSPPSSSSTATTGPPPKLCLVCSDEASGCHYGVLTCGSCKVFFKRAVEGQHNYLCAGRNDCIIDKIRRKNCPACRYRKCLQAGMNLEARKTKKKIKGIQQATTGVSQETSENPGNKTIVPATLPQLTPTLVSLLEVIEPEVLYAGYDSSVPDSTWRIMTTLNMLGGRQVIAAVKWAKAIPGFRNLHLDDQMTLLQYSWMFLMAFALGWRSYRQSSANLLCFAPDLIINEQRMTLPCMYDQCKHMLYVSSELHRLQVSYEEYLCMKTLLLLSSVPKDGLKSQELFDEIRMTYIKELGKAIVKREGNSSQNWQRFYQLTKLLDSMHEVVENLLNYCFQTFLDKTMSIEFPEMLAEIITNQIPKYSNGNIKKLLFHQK
Summary of the method: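 Steps: seed GR-bla HeLa cells, incubate 4 h at 37 C/5% CO2; pin-transfer DMSO-dissolved compounds; incubate 18 h at 37 C; add LiveBLAzer B/G FRET substrate; after 2 h at room temperature, measure fluorescence.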

[9] = biological target: Glucocorticoid receptor (Homo sapiens) (UniProt P04150); test: qHTS assay to identify small molecule antagonists of the glucocorticoid receptor (GR) signaling pathway (AID 720692; active = well fitted inhibition curve with a large enough effect in the signal ratio in the repeat runs, not every such curve was filed as active; inconclusive = weak or mixed curves, or effect the other way; inactive = no such curve, though single readings can be large or run the other way; the % refers to the signal ratio; also: potency is read from the fitted curve at half-maximal effect)
Summary of the method: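 Antagonism was scored as loss of dexamethasone-driven (5 nM final) reporter signal in HeLa cells bearing a glucocorticoid response element–beta-lactamase construct, after 18 h compound exposure at 37 C and 2 h FRET substrate loading.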

[10] = qHTS assay to test for compound auto fluorescence at 590 nm (red) in HEK293 cell free culture (AID 720683)
Summary of the method: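 Cell-free wells of DMEM with 10% FBS received compound, and intrinsic fluorescence was read at excitation/emission 540/590 nm. Values expressed as equivalence to Rose Bengal sodium.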
Tags tell the direction and shape of the fitted curve or compound fluorescence and quenching.

| Structure (SMILES) | outcome [1] | Potency [2] | outcome [3] | outcome [4] | Potency [5] | Potency [6] | Potency [7] | Potency [8] | Potency [9] | outcome [10] |
| --- | --- | --- | --- | --- | --- | --- | --- | --- | --- | --- |
| CC(C)(C)C(=O)OCC(=O)[C@H]1CC[C@H]2[C@@H]3CCC4=CC(=O)CC[C@]4(C)[C@H]3CC[C@]12C | inactive | inactive | inactive | inactive | inactive | inactive | inactive |  |  |  |
| Cc1ncc(C[n+]2csc(CCOP(=O)(O)O)c2C)c(N)n1 | inactive | inactive | inactive | inactive | inactive | inactive | inactive | inactive |  |  |
| C=C1[C@H](CO)[C@@H](O)C[C@@H]1n1cnc2c(=O)[nH]c(N)nc21 | inactive | inactive | inactive | inactive | inactive | inactive | inactive | inactive | inactive |  |
| CC(=O)NC[C@H]1CN(c2ccc(N3CCOCC3)c(F)c2)C(=O)O1 | inactive | inactive | inactive | inactive | inactive | inactive | inactive | inactive | inactive |  |
| CCCC(=O)c1cc(O)c(O)cc1O | inactive | inactive | inactive | inactive | inactive | inactive | inactive | inactive |  |  |
| COc1cc([C@@H]2c3cc4c(cc3[C@@H](O[C@@H]3O[C@@H]5CO[C@@H](C)O[C@H]5[C@H](O)[C@H]3O)[C@H]3COC(=O)[C@H]23)OCO4)cc(OC)c1O | inactive | inactive | inactive | inactive | inactive | inactive | inactive |  |  |  |
| CC1CCCC(C)N1NC(=O)c1ccc(Cl)c(S(N)(=O)=O)c1 (stereo not given) | inactive | inactive | inactive | inactive | inactive | inactive | inactive | inactive | inactive |  |
| Cc1ccc(C(C)(C)c2ccc(C)cc2)cc1 | inactive | inactive | inactive | inactive | inactive | inactive | inactive | inactive | inactive |  |
| C=C(Nc1ccc(OCC)cc1)Nc1ccc(OCC)cc1 | inactive | inactive | inactive | inactive | inactive | inactive |  |  |  |  |
| CCCCCCCCCCCC[n+]1ccc2ccccc2c1 | inactive | inactive | inactive | inactive | inactive | inactive | inactive |  |  |  |
| C=CCN1C(=O)C(CC(C)C)NC1=S (stereo not given) | inactive | inactive | inactive | inactive | inactive |  |  | inactive | inactive | inactive |
| CC1(C)CCC(NC(=O)[C@@H](N)CCC(=O)O)CC1 | inactive | inactive | inactive | inactive | inactive | inactive | inactive | inactive | inactive |  |
| CCCCCCCCCC(=O)NO | inactive | inactive | inactive | inactive | inactive | inactive | inactive |  |  |  |
| COC(=O)C(CN)c1c[nH]c2ccc(OC)cc12 (stereo not given) | inactive | inactive | inactive | inactive | inactive | inactive | inactive |  |  |  |
| O=C(Nc1ccccc1)c1cc(Cl)ccc1O | inactive | inactive | inactive | inactive | inactive | inactive | inactive | inactive |  |  |
| O=P(O)(O)OP(=O)(O)OP(=O)(O)O | inactive | inactive | inactive | inactive | inactive | inactive | inactive | inactive | inactive |  |
| CCC(NC(C)C)C(O)c1ccc(O)c(O)c1 (stereo not given) | inactive | inactive | inactive | inactive | inactive | inactive | inactive |  |  |  |
| CCN(CC)CCn1c(=O)c(Cc2ccc(OC)cc2)nc2ccccc21 | inactive | inactive | inactive | inactive | inactive | inactive | inactive | inactive | inactive |  |
| O=C1C2CC3CC1CC(O)(C3)C2 | inactive | inactive | inactive | inactive | inactive | inactive | inactive | inactive | inactive |  |
| CNC(=O)C[C@@H](N)C(=O)N[C@@H](C(=O)N[C@@H]1C(=O)N2[C@@H]1SC(C)(C)[C@@H]2C(=O)O)c1ccc(O)cc1 | inactive | inactive | inactive | inactive | inactive | inactive |  | inactive |  |  |
| CCCCCCCCCCCCN1CCCC1=O | inactive | inactive |  | inactive | inactive | inactive | inactive |  |  | inactive |
| CC(C)CCC[C@@H](C)[C@H]1CC[C@H]2[C@@H]3CC[C@@H]4C[C@H](O)CC[C@]4(C)[C@H]3CC[C@]12C | inactive | inactive |  | inactive | inactive | inactive | inactive | inactive |  | inactive |
| CC(C)(S)C(=O)N[C@@H](CS)C(=O)O | inactive | inactive |  | inactive | inactive |  | inactive | inactive | inactive | inactive |
| CC(C)C[C@@H](NC(=O)[C@@H](O)[C@H](N)Cc1ccccc1)C(=O)O | inactive | inactive |  | inactive | inactive | inactive | inactive |  |  | inactive |

| Structure (SMILES) | outcome [1] | Potency [2] | outcome [3] | outcome [4] | Potency [5] | Potency [6] | Potency [7] | Potency [8] | Potency [9] | outcome [10] |
| --- | --- | --- | --- | --- | --- | --- | --- | --- | --- | --- |
| CC(C)(O/N=C(\C(=O)N[C@@H]1C(=O)N2C(C(=O)[O-])=C(C[n+]3ccccc3)CS[C@H]12)c1csc(N)n1)C(=O)O |  | inactive | inactive | inactive | inactive | inactive | inactive |  |  | inactive |
| CC1(C)S[C@@H]2[C@H](NC(=O)[C@H](N)c3ccc(O)cc3)C(=O)N2[C@H]1C(=O)O | inactive |  | inactive | inactive |  | inactive | inactive |  |  | inactive |
| Cc1c(N)nc([C@H](CC(N)=O)NC[C@H](N)C(N)=O)nc1C(=O)N[C@H](C(=O)N[C@H](C)[C@@H](O)[C@H](C)C(=O)N[C@H](C(=O)NCCc1nc(-c2nc(C(=O)NCCCCN=C(N)N)cs2)cs1)[C@@H](C)O)[C@@H](O[C@@H]1O[C@@H](CO)[C@@H](O)[C@H](O)[C@@H]1O[C@H]1O[C@H](CO)[C@@H](O)[C@H](OC(N)=O)[C@@H]1O)c1cnc[nH]1 | inactive | inactive |  | inactive | inactive |  | inactive | 848 nM [inconclusive] (active) and inactive | inactive | inactive |
| NCc1cccc(C2CCN(C(=O)c3ccc(C#Cc4ccccc4F)o3)CC2)c1 | inactive | inactive |  | inactive | inactive | inactive | inactive |  |  |  |
| CC(C)CCC[C@@H](C)[C@H]1CC[C@H]2[C@@H]3CC=C4C[C@@H](O)CC[C@]4(C)[C@H]3CC[C@]12C | inactive | inactive |  | inactive | inactive | inactive | inactive | inactive | inactive | inactive |
| O=S(=O)(O)CC(S)CS (stereo not given) | inactive | inactive |  | inactive | inactive |  | inactive |  | inactive | inactive |
| CN(C)CCC(O)(c1ccccc1)c1ccccc1Cl (stereo not given) | inactive | inactive |  | inactive | inactive | inactive | inactive | inactive | inactive | inactive |
| c1ccc2cc3c4ccccc4c4ccccc4c3cc2c1 | inactive | inactive |  | inactive | inactive | inactive | inactive |  |  | inactive |
| NCC(O)CC(=O)O (stereo not given) | inactive | inactive |  | inactive | inactive | inactive | inactive | inactive | inactive |  |
| CC(C)c1ccc2sc3ccccc3c(=O)c2c1 | inactive |  | inactive | inactive |  |  |  | inactive | inactive | inactive |
| Cc1ccc2nc(-c3ccc(N)cc3)sc2c1S(=O)(=O)O | inactive | 15.8 µM (active) |  | inactive | 25.1 µM [fluorescent] (active) | inactive | 22.4 µM [fluorescent] (active) |  | inactive | inactive |
| c1ccc(-n2cnnn2)cc1 | inactive | inactive |  | inactive | inactive | inactive | inactive |  | inactive | inactive |
| Cc1cccc(C)c1NC(=O)C1CCCCN1C (stereo not given) | inactive | inactive |  | inactive | inactive | inactive | inactive |  | inactive | inactive |
| COc1ccc2ccccc2c1 | inactive | inactive |  | inactive | inactive | inactive | inactive |  |  | inactive |
| O=C(O)Cc1nn(Cc2ccc(Br)cc2F)c(=O)c2ccccc12 | inactive | inactive |  | inactive | inactive | inactive | inactive |  |  | inactive |
| Nc1ccc(N)c([N+](=O)[O-])c1 | inactive | inactive |  | inactive | inactive | inactive |  |  |  | inactive |
| c1ccc2c(c1)OCC(CN1CCCCC1)O2 (stereo not given) |  | inactive | inactive | inactive | inactive | inactive | inactive |  |  | inactive |
| COc1cccc(-c2ccc(/C=C\CN3CCCCCC3)cc2Cl)c1 |  | inactive | inactive | inactive | inactive | inactive |  |  |  | inactive |
| Cc1cc(N)c2ccccc2[n+]1CCCCCCCCCC[n+]1c(C)cc(N)c2ccccc21 | inactive | inactive |  | inactive | inactive |  | inactive | inactive |  | inactive |
| Cc1c(O)c(=O)ccn1C | inactive | inactive |  | inactive | inactive | inactive | inactive | inactive | inactive | inactive |
| O=C(O)c1ccc(NC2OC[C@@H](O)[C@H](O)[C@H]2O)cc1 (stereo not given in full) | inactive | inactive |  | inactive | inactive | inactive | inactive | inactive |  | inactive |
| c1ccc(-c2ccc(C(c3ccccc3)n3ccnc3)cc2)cc1 (stereo not given) | inactive | inactive |  | inactive | inactive | inactive | inactive |  | 23.9 µM (active) | inactive |
| O=C(O)/C=C/C(O)c1ccc(Cl)cc1 (stereo not given) | inactive | inactive |  | inactive | inactive | inactive | inactive | inactive | inactive | inactive |
